Measurements published in PubChem BioAssay.
A number with no mark means an inactive call. Activity calls are given as the source filed them.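 Rule for the calls: active = inhibition at or above 50% relative to wild type and mutant plate controls; inactive = inhibition below 50%.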

Test: inhibitors of Chlamydomonas gravitaxis, primary screen, whole organism, Chlamydomonas reinhardtii, WT vs cilia-less mutant, absorbance, 96-well (AID 463189);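 note: 0% = wild type cc124 cells in DMSO and 100% = ciliumless bld1 mutant cells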
Conditions: OD600 absorbance, 2 days, at 10 µM, stronger effect = higher value

In order of rising inhibition:
1. OC[C@H]1O[C@@H](n2cnc3c(NCCc4ccccc4)ncnc32)C(O)[C@H]1O (stereo not given in full)  -17%
2. CC1CCN(CC[C@H]2CCCN2S(=O)(=O)c2cccc(O)c2)CC1  -12.1%
3. O=C1NCC2(CCN(CCc3ccccc3)CC2)O1  -9.32%
4. COc1cc2c(cc1O)CC[C@@H]1[C@@H]2CC[C@]2(C)[C@@H](O)CC[C@@H]12  -5.37%
5. O=c1[nH]c(=O)c2nc3ccccc3nc2[nH]1  -4.43%
6. CN=C(NC#N)Nc1ccc(C2=NNC(=O)CC2C)cc1 (stereo not given)  -4.34%
7. O=C(O)/C=C/C(O)c1ccc(Cl)cc1 (stereo not given)  -3.97%
8. NC12CC3CC(CC(C3)C1)C2  -2.58%
9. O=S(=O)(c1cccc2c(I)cccc12)N1CCCNCC1  -1.51%
10. Cn1cnc2c(NC3CCCC3)ncnc21  0.556%
11. CCC1(C)CC(=O)NC1=O (stereo not given)  1.95%
12. O=C1OC(=O)C2C3CCC(O3)C12 (stereo not given)  2.39%
13. CCCC(C(=O)OCCN(CC)CC)(c1ccccc1)c1ccccc1  4.83%
14. CC(C)COC(=O)OCN1C(=O)CN(CCN2CC(=O)N(COC(=O)OCC(C)C)C(=O)C2)CC1=O  5.88%
15. NCCSSCCN  6.01%
16. O=S(=O)(c1cccc2c(Cl)cccc12)N1CCCNCC1  6.11%
17. COc1ccccc1N1CCN(CCCCNC(=O)c2ccc3ccccc3c2)CC1  6.15%
18. CSc1nc(N)c2ncn([C@@H]3O[C@H](COP(=O)(O)OP(=O)(O)O)[C@H](O)C3O)c2n1 (stereo not given in full)  6.63%
19. COc1ccc(-c2ccc(N)[n+](CCCC(=O)O)n2)cc1  7.29%
20. CN=C(NC#N)NCCSCc1nc[nH]c1C  8.94%
21. CC(C)(C)c1onc(OCP(=O)(O)O)c1CC(N)C(=O)O (stereo not given)  9%
22. CSC(N)=NCCC[C@H](N)C(=O)O  9.75%
23. CCCOC(=O)c1c(-c2ccccc2)nc(CC)c(C(=O)SCC)c1CCC  10.6%
24. O=c1cc(-c2ccc(O)cc2)oc2cc(O)cc(O)c12  14.8%

With CN(C)C/C=C(/c1ccc(Br)cc1)c1cccnc1 the inhibition was 108% (active).
